Common to all, as to experiment: NCI-60 one-dose screen, 48 h (100 = growth as untreated, 0 = no growth, -100 = all killed)
The test system of test [1] is OVCAR-8 ovarian.
Test [2] relates to OVCAR-4 ovarian.
Test [3] relates to SK-OV-3 ovarian.
The test system of test [4] is IGROV1 ovarian.
In test [5] the test system is OVCAR-3 ovarian.
The test system of test [6] is HS 578T breast.
Test [7] has as its system NCI/ADR-RES ovarian.
Test [8] has as its system T-47D breast.
Test [9] deals with BT-549 breast.
In test [10] the test system is MDA-MB-435 melanoma.
The subject of test [11] is SW-620 colon.
The test system of test [12] is MCF7 breast.
Test [13] concerns HCT-116 colon.
In test [14] the test system is HCC-2998 colon.
The test system of test [15] is KM12 colon.

“And” between values parts separate entries of the source, which are not always exact repeats. Equal values may be shown once. Compounds without any hit were thinned out: in the full panel of roughly 83,000, 20% have a hit.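 Values shown are percent growth following 48 h exposure of cells in 96-well plates to a single concentration of compound; below 10 was considered active.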 A number with no mark means an inactive call. The source made the active and inactive calls.

With `BrC/C=C/C[P+](c1ccccc1)(c1ccccc1)c1ccccc1`, the growth in [1] (10 µM) was 28.3%; in test [2] (10 µM) it was 98.8%; in test [3] (10 µM), 95.5%; in [4] (10 µM), 83.8%; in [5] (10 µM), 32.4%; in [6] (10 µM), 92.4%. Besides, the growth was 96.7% in test [7] (10 µM); 10.7% in test [8] (10 µM); 57.1% in test [9] (10 µM); 28.4% in test [10] (10 µM); 32.3% in test [11] (10 µM); 20.3% in test [12] (10 µM). Further, the results for the growth in test [13] (10 µM), in test [14] (10 µM) and in [15] (10 µM) were 14.8%, 71.9% and 16.1%, respectively.
In the case of `Cc1cc(NCCCN(C)C)c2ccc3c(ccc4c(NCCCN(C)C)cc(C)nc43)c2n1`, the growth in test [1] (10 µM) was -24.6% (active); in test [2] (10 µM) it was -33.7% (active); in test [3] (10 µM), -39.4% (active); in [4] (10 µM), -73.4% (active); in test [5] (10 µM), -58.3% (active); in test [6] (10 µM), -42.7% (active). Moreover, the growth in [7] (10 µM) was -10.4% (active); in test [8] (10 µM), -34.2% (active); in test [9] (10 µM) it was -91.4% (active); in [10] (10 µM) it was -99.1% (active); in [11] (10 µM) it was -99.3% (active); in test [12] (10 µM), -89% (active). In addition, the growth in test [13] (10 µM) is -15.4% (active); in [14] (10 µM), -66.1% (active); in test [15] (10 µM), -97.6% (active).
As to `O=C(/C(=C/c1ccccc1)CBr)c1ccccc1`, the growth in [1] (10 µM) is 86.1%; in test [2] (10 µM), 80.3%; in [3] (10 µM), 112%; in test [4] (10 µM), 90.9%; in test [5] (10 µM), 66.1%; in test [6] (10 µM), 82.9%. The growth in test [7] (10 µM) is 81.4%; in test [8] (10 µM), 77.5%; in test [9] (10 µM) it was 112%; in [10] (10 µM), 64%; in test [11] (10 µM), 17.3%; in [12] (10 µM), 42.9%. The results for the growth in [13] (10 µM), in [14] (10 µM) and in [15] (10 µM) were 35.8%, 108% and 88.5%, respectively.
On to `CSc1ccc2c(c1)C(N1CCN(C)CC1)Cc1ccccc1S2` (stereo not drawn), for which the growth in test [1] (10 µM) is 67.9%; in test [2] (10 µM) it was 36.1%; in [3] (10 µM), 86.2%; in test [4] (10 µM) it was 20.8%; in test [5] (10 µM), 61.4%; in test [6] (10 µM), 39.8%. For the same compound, the growth in test [7] (10 µM) was 49.2%; in [8] (10 µM), 43.3%; in [9] (10 µM) it was 63.1%; in [10] (10 µM) it was 7.17% (active); in [11] (10 µM), 54.4%; in test [12] (10 µM) it was 20.9%. Moreover, the growth in test [13] (10 µM) was 29.3%; in [14] (10 µM), -39.2% (active); in test [15] (10 µM) it was 21.4%.
`O=c1[nH]cc(F)c(=O)[nH]1`: the growth in test [1] (10 µM) was 53.1%; in test [1] (50 µM), 46.7%; in test [2] (10 µM), 72.6% and 107%; in test [2] (25 µM) it was 59.4%; in test [2] (50 µM) it was 68.5%; in test [3] (10 µM), 70% and 74.7%. Also, the growth is 77.5% in test [3] (25 µM); 54.3% and 44.1% in test [4] (10 µM); 51.2% in test [4] (25 µM); 46.2% in [4] (50 µM); 52.5% and 72.2% in test [5] (10 µM); 47.4% in [5] (25 µM). Further, the growth is 31% in [5] (50 µM); 99% in test [6] (10 µM); -10.8% (active) in test [6] (25 µM); 58.8% in [6] (50 µM); 67.2% and 63.5% in test [7] (10 µM); 47.6% in test [7] (25 µM). The growth in test [7] (50 µM) is 56.5%; in [8] (10 µM) it was 64.4% and 52.8%; in test [8] (25 µM), 56.7%; in test [9] (10 µM), 57.2% and 54.6%; in test [9] (25 µM), 37.8%; in [9] (50 µM) it was 60.6%. Also, the growth in [10] (10 µM) was 42.3% and 50.9%; in test [10] (25 µM), 36.6%; in test [10] (50 µM), 42.2%; in test [11] (10 µM), 60.1% and 77.8%; in [11] (25 µM), 50.1%; in test [11] (50 µM), 43.4%. The growth in test [12] (10 µM) was 29.6% and 18.3%; in test [12] (25 µM), 11.5%; in test [12] (50 µM), 18.2%; in [13] (10 µM), 33.9% and 46.9%; in test [13] (25 µM) it was 17.8%; in test [13] (50 µM), 28.3%. Also, the growth in [14] (10 µM) was 18.9%; in test [14] (25 µM) it was -17.8% (active); in [14] (50 µM) it was 35.7%; in test [15] (10 µM), 47% and 42.4%; in test [15] (25 µM), 40.7%; in test [15] (50 µM) it was 32%.
As to `COc1cc(C(C)(C)C)cc(OC)c1C(O)(c1c(OC)cc(C(C)(C)C)cc1OC)c1c(OC)cc(C(C)(C)C)cc1OC`, the growth is -64.3% (active) in [1] (10 µM); -99.6% (active) in test [2] (10 µM); -86.7% (active) in test [3] (10 µM); 2.83% (active) in test [4] (10 µM); -94.1% (active) in test [5] (10 µM); -33.3% (active) in test [6] (10 µM). In addition, the growth in test [7] (10 µM) was -56.8% (active); in test [8] (10 µM) it was -30.2% (active); in test [9] (10 µM), -58.9% (active); in test [10] (10 µM), -45.3% (active); in [11] (10 µM), -79.8% (active); in test [12] (10 µM), -88.6% (active). The figures for the growth in [13] (10 µM), in test [14] (10 µM) and in test [15] (10 µM) were -100% (active), -91.9% (active) and -80.8% (active), respectively.
For `COc1ccc2c(C)cc(N/N=C/c3sccc3C)nc2c1`, the growth in test [12] (100 µM) was -73.1% (active) and -100% (active).
